Compound activity: PubChem, National Center for Advancing Translational Sciences (NCATS)
Rows were chosen to be rich in hits. Some 19% of all compounds tested hit in one or more screens of this group.
HT1080-NT tox: qHTS for induction of synthetic lethality in tumor cells producing 2HG: qHTS for the HT-1080-NT fibrosarcoma cell line; HT-1080-NT fibrosarcoma viability, CellTiter-Glo ATP luminescence, 48 h; Potency, µM (titrated, usually from 46.1 µM), inactives show at the highest dose activity, negative = less viability, actives largely listed as cytotoxic; 1.6% of 360,000 active;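 further: NT is the 2HG producing partner of a matched IDH1 knockdown line; potency means the concentration at half of the fitted maximal effect; 0% = DMSO-treated cells and -100% = media-only wells without cells; nearly all actives have a fitted effect of over 55% in size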
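HT-1080-NT fibrosarcoma cells (2HG-overproducing), 750 cells/well in RPMI with 5% FBS, dosed after 2 h and incubated 48 h at 37C. CellTiter-Glo luminescence normalized to DMSO and no-cell wells; concentration-response curves fitted and classed.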
TDP1 cell CPT: qHTS for Inhibitors of human tyrosyl-DNA phosphodiesterase 1 (TDP1): qHTS in cells in presence of CPT; chicken DT40 Tdp1-/-;hTDP1 cells + 20 nM CPT, ATP luminescence, 48 h; Potency, µM (series often up to 46.2 µM), without a hit: top-dose activity change, negative = growth inhibition, most hits filed as inhibitors; 12% of 420,000 active; further: potency means the concentration at half of the fitted maximal effect; nearly all actives have a fitted effect of over 55% in size
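Chicken DT40 Tdp1-/- cells stably complemented with human TDP1 were seeded at 400 cells/well in medium containing 20 nM camptothecin, exposed to pin-transferred compounds, and grown at 37 °C for at least 48 hr. Viability was read as ATP luminescence.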
HT1080 IDH1KD tx: qHTS for induction of synthetic lethality in tumor cells producing 2HG: qHTS for the HT-1080-IDH1KD cell line. HT-1080 IDH1 knockdown viability, ATP luminescence, 48 h. Potency, µM (doses to about 46.1 µM), without a hit: at the top dose activity, negative = toxicity, actives largely listed as cytotoxic. 2% of 360,000 active. AID 686971, 2013;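 further: potency means the concentration at half of the fitted maximal effect; 0% = DMSO wells and -100% = cell-free medium wells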
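Cytotoxicity counter-line: IDH1KD HT-1080, 48 h, CellTiter-Glo. Curves classed by r2, magnitude and activity.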
IL-1B inflam inh: qHTS for Inhibitors of Inflammasome Signaling: IL-1-beta AlphaLISA Primary Screen. AID 743279, 2014. 4.7% of 360,000 active. THP-1 LPS/ATP IL-1B secretion, AlphaLISA, 16 h; stronger effect = lower value. activity change, % at 57.5 µM; in the data active means activity change below about -50%; inconclusive means mostly about -30% to -49%
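Secreted IL-1B measured by AlphaLISA bead assay after 16 h compound exposure of THP-1 cells; compounds (final up to 57.5 uM) added 1 h before LPS (250 ng/mL) and ATP (1.25 mM) stimulation; lower signal means less secretion.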
DT40 TDP1 no CPT: qHTS for Inhibitors of human tyrosyl-DNA phosphodiesterase 1 (TDP1): qHTS in cells in absence of CPT; Potency, µM (highest dose often 46.2 µM), without a hit: at the highest dose activity change, negative = growth inhibition, actives largely listed as inhibitors; 15% of 420,000 active; DT40 Tdp1-/- hTDP1 cells, no CPT, ATP luminescence, 48 h; further: potency means the concentration at half of the fitted maximal effect; nearly all actives have a fitted effect of over 55% in size
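A cellular qHTS used chicken DT40 cells lacking endogenous Tdp1 but carrying stably transfected human TDP1. Compounds were applied without camptothecin, and cell growth kinetics were judged by ATP-dependent luminescence after ≥48 hr.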
* marks the source's active call; other numbers are inactive results; ! = not active in a repeat. Unless noted, the call rests on the fitted dose curve; in most records, active means well fitted curve in the direction sought with a large enough effect; inconclusive means small, poorly fitted or top-dose-only effect, or another doubt; inactive means no such curve, though single readings can be large; an effect the other way counts as inactive or inconclusive. Unless noted, on the % scale 0 is the no-effect control and ±100 the full control effect.

`N#CC1=C(SCC(=O)c2ccc(Cl)cc2)NC2=C(C(=O)CCC2)C1c1ccco1` (stereo unspecified) gave HT1080-NT tox 18µM*, TDP1 cell CPT 5.2µM*, HT1080 IDH1KD tx 18µM*, IL-1B inflam inh -88* and DT40 TDP1 no CPT 5.8µM*.
For COCCNc1cc(C)nc2c3c(C)cc(C)nc3nn12 the results were HT1080-NT tox -1%, TDP1 cell CPT -2%, HT1080 IDH1KD tx 0%, IL-1B inflam inh inconclusive and DT40 TDP1 no CPT -6%.
Screening COc1ccc(N2CCN(C(=O)CCCCn3c(=O)[nH]c4ccsc4c3=O)CC2)cc1 returned HT1080-NT tox 14%, TDP1 cell CPT inconclusive, HT1080 IDH1KD tx -11%, IL-1B inflam inh 15 and DT40 TDP1 no CPT 26µM*.
For CCCCOc1ccc(CN=C(N)N)cc1Cl the results were HT1080-NT tox inconclusive, TDP1 cell CPT 2.3µM*, HT1080 IDH1KD tx inconclusive, IL-1B inflam inh -74* and DT40 TDP1 no CPT 1.5µM*.
For O=C(NCc1ccccc1)C1C(c2ccc3c(c2)OCO3)=Nc2ccccc2N1C(=O)c1cccc(C(F)(F)F)c1 (stereo unspecified) the results were HT1080-NT tox -5%, TDP1 cell CPT 16µM*, HT1080 IDH1KD tx -14%, IL-1B inflam inh -20 and DT40 TDP1 no CPT inconclusive.
Screening O=C(O)/C(=C\c1cccs1)c1ccccc1 returned HT1080-NT tox -4%, TDP1 cell CPT 7%, HT1080 IDH1KD tx 16%, IL-1B inflam inh -3 and DT40 TDP1 no CPT -8%.
Screening COc1ccc(S(=O)(=O)CC2(O)CCN(C(=O)C(C)(C)C)CC2)cc1 returned HT1080-NT tox 0%, TDP1 cell CPT 2%, HT1080 IDH1KD tx 7%, IL-1B inflam inh 22 and DT40 TDP1 no CPT 6%.
`Cc1cccc(S(=O)(=O)NC(=O)C2(C)CCN2C(=O)Cc2ccc(Cl)cc2Cl)c1` (stereo unspecified) gave HT1080-NT tox 9%, TDP1 cell CPT 3%, HT1080 IDH1KD tx 2%, IL-1B inflam inh 0 and DT40 TDP1 no CPT 6%.
For CCN(C(=O)C1CCC(CNS(=O)(=O)c2cccc3nsnc23)CC1)c1cccc(C)c1 (stereo unspecified) the results were TDP1 cell CPT inconclusive and DT40 TDP1 no CPT 21µM*.
Screening Cc1c(C(=O)N(C)C)sc2c1c(=O)n(-c1ccccc1C(F)(F)F)c(=O)n2Cc1ccccc1C#N returned TDP1 cell CPT -12% and DT40 TDP1 no CPT -2%.
`COc1ccc2nc(Nc3sc4c(c3C(N)=O)CCCC4)sc2c1` gave HT1080-NT tox -13%, TDP1 cell CPT 16µM*, HT1080 IDH1KD tx -6%, IL-1B inflam inh -100* and DT40 TDP1 no CPT inconclusive.
`CC1CCCN(C(=O)c2ccc(NC(=O)CC3SC(N4CCCC4)=NC3=O)cc2)C1` (stereo unspecified) gave HT1080-NT tox 0%, TDP1 cell CPT 2%, HT1080 IDH1KD tx 3%, IL-1B inflam inh 11 and DT40 TDP1 no CPT -9%.
`COc1ccc(NC(=O)Nc2ccc(Br)c(C)c2)cc1` gave HT1080-NT tox 30%, TDP1 cell CPT 1%, HT1080 IDH1KD tx 21%, IL-1B inflam inh -7 and DT40 TDP1 no CPT -7%.
Screening Cc1cc(NC(=O)c2cnn3c(C(F)(F)F)cc(-c4ccccc4)nc23)no1 returned HT1080-NT tox 0%, TDP1 cell CPT 13µM*, HT1080 IDH1KD tx 0%, IL-1B inflam inh -69* and DT40 TDP1 no CPT 23µM*.
COCC(=O)N(CCc1ccc(OC)cc1)Cc1nc2ccccc2c(=O)[nH]1 was read as HT1080-NT tox -1%, TDP1 cell CPT inconclusive, HT1080 IDH1KD tx -1%, IL-1B inflam inh 0 and DT40 TDP1 no CPT 3.3µM*.
Screening COc1ccc(N2CCN(C(=O)CCNS(=O)(=O)c3ccc4c(c3)CCN4C(=O)C3CC3)CC2)cc1 returned TDP1 cell CPT 13µM* and DT40 TDP1 no CPT 18µM*.
`CCOC(=O)[C@]12CCCC=C1N(Cc1cccc3ccccc13)C(=O)[C@H](CC(=O)NCCc1ccccc1OC)C2` gave HT1080-NT tox inconclusive, TDP1 cell CPT inconclusive, HT1080 IDH1KD tx -29%, IL-1B inflam inh inconclusive and DT40 TDP1 no CPT inconclusive.
Cc1cc(N)n(-c2ccccc2)n1 was read as HT1080-NT tox -2%, TDP1 cell CPT -10%, HT1080 IDH1KD tx 2%, IL-1B inflam inh -7 and DT40 TDP1 no CPT 2%.
Screening O=C(Nc1ccnn1C1CCN(C2CCCCC2)CC1)c1ccccc1 returned HT1080-NT tox -29%, TDP1 cell CPT inconclusive, HT1080 IDH1KD tx -26%, IL-1B inflam inh -14 and DT40 TDP1 no CPT 2%.
`Brc1ccc(OCc2ccccc2)c(CNCc2ccncc2)c1` gave HT1080-NT tox inconclusive, TDP1 cell CPT 16µM*, HT1080 IDH1KD tx inconclusive, IL-1B inflam inh -59* and DT40 TDP1 no CPT inconclusive.
`Cc1ccc(-c2nnc(Nc3cccc(O)c3)c3ccccc23)cc1S(=O)(=O)N1CCN(C)CC1` gave TDP1 cell CPT inconclusive and DT40 TDP1 no CPT 18µM*.
`CCN(CC)S(=O)(=O)c1cccc(C(=O)/C=C2/N(C)c3ccccc3C2(C)C)c1` gave HT1080-NT tox -11%, TDP1 cell CPT 21µM*, HT1080 IDH1KD tx -11%, IL-1B inflam inh inconclusive and DT40 TDP1 no CPT 15µM*.
`O=C(Nc1cc(C(F)(F)F)ccc1-n1cncn1)c1ccc(-c2ccccc2)cc1` gave HT1080-NT tox 1%, TDP1 cell CPT -44%, HT1080 IDH1KD tx 8%, IL-1B inflam inh inconclusive and DT40 TDP1 no CPT inconclusive.
Screening O=C(NCc1ccc2c(c1)OCO2)c1ccc2c(c1)N(Cc1ccccc1)C(=O)c1ccccc1S2=O (stereo unspecified) returned TDP1 cell CPT 0% and DT40 TDP1 no CPT inconclusive.
Screening O=C(Nc1cccc(C(=O)OCc2cc(=O)n3c4c(sc3n2)CCCC4)c1)c1cccc(Cl)c1 returned TDP1 cell CPT -20% and DT40 TDP1 no CPT inconclusive.
O=C(Nc1cc(S(=O)(=O)Nc2ccccc2Cl)ccc1O)c1cc2c(s1)CCCC2 was read as HT1080-NT tox 0%, TDP1 cell CPT -16%, HT1080 IDH1KD tx 2%, IL-1B inflam inh 1 and DT40 TDP1 no CPT -25%.
`C/C(CC(=O)Nc1cccc(C(F)(F)F)c1)=N\NC(=O)c1cnccn1` gave HT1080-NT tox -28%, TDP1 cell CPT 3%, HT1080 IDH1KD tx -14%, IL-1B inflam inh -3 and DT40 TDP1 no CPT -20%.
CC(c1nc2ccccc2[nH]1)n1c(-c2ccncc2)nc2ccccc21 (stereo unspecified) was read as HT1080-NT tox 24%, TDP1 cell CPT -11%, HT1080 IDH1KD tx 21%, IL-1B inflam inh 13 and DT40 TDP1 no CPT -7%.
